39 molecules from the supplement of paper PMC7156485 can be followed below.

Molecules are shown by their SMILES.
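Also: TDF is a line of transformed human dermal fibroblasts of mesenchymal origin.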

In the experiment the test system is TDF. Kind of experiment: H1.0 immunofluorescence intensity relative to DMSO (% of DMSO); higher = stronger H1.0 induction, active = 120 or more. To be noted: concentration: 10 µM; 24 h. In outline: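 HCC1569 and TDF cells were seeded at 800 per well in 384-well plates in RPMI with 10% FBS and treated with compounds at 10 µM for 24 h at 37 °C, in triplicate. After fixation in 3.7% formaldehyde, cells were stained with a rabbit anti-H1.0 antibody, an AlexaFluor 647 secondary and DAPI, and six fields per well were imaged at ×10. H1.0 nuclear intensity or cell number is given as percent of the plate control, using the median of replicates, with HCC1569 values smoothed for positional effects.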
Regarding `CC1CCC2(C(=O)O)CCC3(C)C(=CCC4C5(C)CC(O)C(O)C(C)(CO)C5C(O)CC43C)C2C1C` (centres undefined) [Madecassic acid], the H1.0 immunofluorescence intensity was 91.6 (inactive).

As to `OC1c2ccccc2N=C2CCCN21` (centres undefined) [Peganole], the H1.0 immunofluorescence intensity was 95.3 (inactive).

For the molecule `COc1ccc(-c2ccc3c(N4CCOCC4)nc(N4CC(C)OC(C)C4)nc3n2)cc1CO` (centres undefined), the H1.0 immunofluorescence intensity is 87.6 (inactive).

Take `CCCCCCCCCCCCCCCCOCC(COP(=O)([O-])OCC[N+](C)(C)C)OC(=O)NC` (centres undefined): the H1.0 immunofluorescence intensity was 95.7 (inactive).

Regarding `Cl.Nc1c2c(nc3ccccc13)CCCC2` [9-Amino-1,2,3,4-tetrahydroacridine hydrochloride], the H1.0 immunofluorescence intensity is 94.8 (inactive).

As to `Cl.Nc1nc2ccc(OC(F)(F)F)cc2s1` [Riluzole.HCl], the H1.0 immunofluorescence intensity was 96.2 (inactive).

Turning to `C=C1CC2C3C=C(C)C4=CC(=O)CCC4(C)C3CCC2(C)C1(OC(C)=O)C(C)=O` (centres undefined) [Melengestrol Acetate], the H1.0 immunofluorescence intensity is 94.3 (inactive).

For the molecule `O=C(Nc1ccc(S(=O)(=O)Nc2nccs2)cc1)C(c1ccccc1)c1ccccc1`, the H1.0 immunofluorescence intensity is 86 (inactive).

As to `O=C(O)c1cccnc1C(=O)O` [Quinolinic acid], the H1.0 immunofluorescence intensity was 90.7 (inactive).

Turning to `CCCc1cc(C(N)=S)ccn1` [Prothionamide], the H1.0 immunofluorescence intensity is 99.4 (inactive).

In the case of `O=c1c(-c2ccc(O)cc2)coc2cc(OC3OC(CO)C(O)C(O)C3O)cc(O)c12` (centres undefined) [Genistin], the H1.0 immunofluorescence intensity was 93 (inactive).

Regarding `CCc1nc(-c2cccc(C)c2)c(-c2ccnc(NC(=O)c3ccccc3)c2)s1`, the H1.0 immunofluorescence intensity is 87.8 (inactive).

Take `O=C(O)c1cc(=O)c2c(Cl)cc(Cl)cc2[nH]1` [5,7-Dichlorokynurenic acid]: the H1.0 immunofluorescence intensity was 95.2 (inactive).

For the molecule `Br.CCSC(=N)N` [S-Ethylisothiourea hydrobromide], the H1.0 immunofluorescence intensity was 97.1 (inactive).

Regarding `COc1cc(CC2C(=O)OCC2Cc2ccc(OC)c(OC)c2)ccc1O` (centres undefined), the H1.0 immunofluorescence intensity was 103 (inactive).

With `C=C1C(=O)C23C(O)C1CCC2C12COC3(O)C(O)C1C(C)(C)CCC2O` (centres undefined) [Rubescensin A], the H1.0 immunofluorescence intensity is 96.2 (inactive).

Consider `CCOc1nc(NC(=O)Cc2cc(OC)ccc2OC)cc(N)c1C#N` [JNK Inhibitor VIII], for which the H1.0 immunofluorescence intensity is 92.7 (inactive).

For `O=C1C(SCCO)=C(SCCO)C(=O)c2ccccc21` [2,3-bis[(2-hydroxyethyl)sulfanyl]naphthoquinone], the H1.0 immunofluorescence intensity was 103 (inactive).

For the molecule `c1ccc(CNc2nc(NCc3ccccc3)c3ccccc3n2)cc1` [N~2~,N~4~-dibenzyl-2,4-quinazolinediamine], the H1.0 immunofluorescence intensity is 156 (active).

Regarding `OCC1OC(n2cnc3c(NC4CCCC4)ncnc32)C(O)C1O` (centres undefined) [N6-Cyclopentyladenosine], the H1.0 immunofluorescence intensity is 93.5 (inactive).

With `COc1nc(C)nc(Cl)c1NC1=NCCN1.Cl` [Moxonidine hydrochloride], the H1.0 immunofluorescence intensity is 92 (inactive).

Regarding `CCCS(=O)c1ccc2nc(NC(=O)OC)[nH]c2c1` (centres undefined) [Ricobendazole], the H1.0 immunofluorescence intensity was 114 (inactive).

In the case of `NC(=O)c1ncn(C2OC(CO)C(O)C2O)n1` (centres undefined) [Ribavirin], the H1.0 immunofluorescence intensity is 94.5 (inactive).

Turning to `COc1cc(OC)c2cc(-c3ccncc3)cnc2c1.Cl.Cl` [5,7-dimethoxy-3-(4-pyridinyl)quinoline dihydrochloride], the H1.0 immunofluorescence intensity was 92.4 (inactive).

`CN1CCN(CC(=O)N2c3ccccc3C(=O)Nc3cccnc32)CC1.Cl.Cl` [Pirenzepine dihydrochloride]: the H1.0 immunofluorescence intensity is 97.4 (inactive).

Consider `COC(=O)C1=C(C)NC(C)=C(C(=O)OCCN(C)Cc2ccccc2)C1c1cccc([N+](=O)[O-])c1.Cl` (centres undefined) [Nicardipine.HCl], for which the H1.0 immunofluorescence intensity is 98.7 (inactive).

With `O=c1oc(Cl)c(Cl)c2ccccc12` [3,4-Dichloroisocoumarin], the H1.0 immunofluorescence intensity was 91.9 (inactive).

As to `Br.Br.NC(N)=NCCSSCCN=C(N)N` [Guanidinoethyl disulfide dihydrobromide], the H1.0 immunofluorescence intensity is 96.5 (inactive).

For the molecule `O=C(O)c1ccc(NC(=O)[C@H](CC2CCCC2)n2cnc(C(F)(F)F)c2)nc1`, the H1.0 immunofluorescence intensity was 96.9 (inactive).

On to `Cc1cc(C)c(NC(=O)CC(CC(=O)[O-])c2cccc3ccccc23)c(C(=O)N2CCC3(CCCC3)CC2)c1.[Na+]` (centres undefined), for which the H1.0 immunofluorescence intensity was 101 (inactive).

For `CC(CCc1ccccc1)NCC(O)c1ccc(O)c(C(N)=O)c1.Cl` (centres undefined) [Labetalol hydrochloride], the H1.0 immunofluorescence intensity was 83.5 (inactive).

On to `C=C1NC2(C(=O)COC(C)=O)C(CC3C4CCC5=CC(=O)C=CC5(C)C4C(O)CC32C)O1` (centres undefined), for which the H1.0 immunofluorescence intensity is 86 (inactive).

For the molecule `CCCCCC(O)C=CC1=C(CCCCCCC(=O)O)C(=O)CC1` (centres undefined) [Prostaglandin B1], the H1.0 immunofluorescence intensity is 97.7 (inactive).

Turning to `CON=C(C(=O)NC1C(=O)N2C(C(=O)[O-])=C(COC(C)=O)CSC12)c1csc(N)n1.[Na+]` (centres undefined) [Cefotaxime sodium], the H1.0 immunofluorescence intensity is 92.3 (inactive).

Consider `Cc1cc(C(C)(C)C)c(O)c(C)c1CC1=NCCN1.Cl` [Oxymetazoline hydrochloride], for which the H1.0 immunofluorescence intensity was 93.9 (inactive).

Regarding `COc1cc(CNC(=O)CCCCCCC(C)C)ccc1O` [Dihydrocapsaicin], the H1.0 immunofluorescence intensity was 91.1 (inactive).

As to `COc1cc2ncn(-c3cc(OCc4ccccc4S(C)(=O)=O)c(C#N)s3)c2cc1OC` [IKK-3 Inhibitor IX], the H1.0 immunofluorescence intensity was 84.2 (inactive).

Take `O=c1cc(-c2ccc(O)cc2)oc2cc(O)cc(O)c12` [Apigenin]: the H1.0 immunofluorescence intensity was 89.2 (inactive).

Take `CCCc1cc(=O)oc2c(C(=O)N3CCCc4ccccc43)c(OC)cc(OC)c12`: the H1.0 immunofluorescence intensity was 108 (inactive).
